Measurements published in the supplement of paper PMC6607015.
Where a name gives a salt, the structure may show the parent alone.

Legend:
Conditions in all cases: compound concentration in added solution (µM; 5 µl added to 20 µl cells): 10; 18 h
A431 [1] = experiment: LBPA endosome anti-LBPA integrated intensity (sum per cell), Z-score; higher = more LBPA staining
Method in brief: (§1)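 Four 20× images per well were taken of HeLa MZ or A431 cells that had been seeded at 3,500 per well in 20 µl onto 5 µl of 10 µM compound solution in duplicate 384-well imaging plates. Before imaging, cells were incubated 18 h, fixed in 4% PFA and stained with 6C4 anti-LBPA antibody, filipin, propidium iodide and CellTracker green. Values are Z-scores normalised in AcuityXpress from MetaXpress-derived per-cell integrated LBPA or filipin intensity, either whole-cell or within LBPA endosomes.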

HeLa MZ [2] = experiment: as above
Method in brief: as §1

A431 [3] = experiment: whole-cell filipin (free cholesterol) integrated intensity, Z-score; higher = more cholesterol staining
Method in brief: as §1

HeLa MZ [4] = experiment: as above
Method in brief: as §1

A431 [5] = experiment: filipin (cholesterol) integrated intensity within LBPA endosomes, Z-score; higher = more cholesterol in LBPA endosomes
Method in brief: as §1

HeLa MZ [6] = experiment: as above
Method in brief: as §1

Row | SMILES | LBPA endosome anti-LBPA integrated intensity (z-score) (A431 [1]) | LBPA endosome anti-LBPA integrated intensity (z-score) (HeLa MZ [2]) | whole-cell filipin (z-score) (A431 [3]) | whole-cell filipin (z-score) (HeLa MZ [4]) | filipin (z-score) (A431 [5]) | filipin (z-score) (HeLa MZ [6])
1 | CCn1cc(C(=O)O)c(=O)c2cc(F)c(N3CCN(C)CC3)cc21 [Pefloxacine] | -0.525 | -0.713 | -0.866 | -1.02 | -0.571 | -0.621
2 | CCOC(=O)Nc1ccc2c(c1)N(C(=O)CCN1CCOCC1)c1ccccc1S2 [Moricizine hydrochloride] | -0.59 | 0.328 | -0.0401 | 0.0759 | -0.436 | 0.233
3 | CN[C@@H]1[C@@H](O[C@H]2O[C@H](CO)[C@@H](N)[C@H](O)[C@H]2O)OC2C[C@@H](N)[C@@H](O[C@H]3[C@H](O)[C@@H](O)[C@H](N)C[C@@H]3N)OC2[C@@H]1O (some centres not stated) [Apramycin] | -0.469 | -0.358 | -0.077 | -0.329 | -0.402 | -0.523
4 | COc1ccc(-c2ccc(=N)n(CCCC(=O)O)n2)cc1 [Gabazine bromide] | -0.561 | -0.0518 | -0.811 | -0.576 | -0.574 | -0.549
5 | CC(C(=O)O)c1ccc(C(=O)c2ccccc2)s1 (configuration not stated) [Tiaprofenic acid] | -0.52 | -0.291 | -0.49 | 0.105 | -0.443 | -0.426
6 | CC[C@H]1OC(=O)[C@H](C)[C@@H](O[C@H]2C[C@@](C)(OC)[C@@H](O)[C@H](C)O2)[C@H](C)[C@@H](O[C@@H]2O[C@H](C)C[C@H](N(C)C)[C@H]2O)[C@](C)(O)C[C@@H](C)/C(=N\OCOCCOC)[C@H](C)[C@@H](O)[C@]1(C)O [Roxithromycin] | -0.396 | 0.565 | 0.114 | 0.214 | -0.261 | 0.0396
7 | Cc1oncc1C(=O)Nc1ccc(C(F)(F)F)cc1 [Leflunomide] | -0.572 | -0.48 | -0.143 | -0.573 | -0.693 | -0.555
8 | CC[N+](CC)(CC)CCC(O)(c1ccccc1)C1CCCCC1 (configuration not stated) [Tridihexethyl chloride] | -0.607 | -0.578 | -0.338 | -0.512 | -0.437 | -0.697
9 | OC(CCCN1CCCCC1)(c1ccccc1)c1ccccc1 [Diphenidol hydrochloride] | -0.218 | 0.517 | -0.613 | -0.594 | -0.133 | -0.0129
10 | Clc1ccc2c(c1)CCc1cccnc1C2=C1CCNCC1 [Desloratadine] | 3.93 | 2.5 | 1.63 | 0.223 | 2.69 | 2.81
11 | CC(=O)c1ccc2c(c1)N(CCCN1CCC(CCO)CC1)c1ccccc1S2 [Piperacetazine] | 4.58 | 1.54 | 2.51 | 1.35 | 3.1 | 3.21
12 | CCCCOc1ccc(OCCCN2CCOCC2)cc1 [Pramoxine hydrochloride] | -0.284 | 1.34 | 0.443 | 2.25 | -0.151 | 0.197
13 | CCCOc1ccc(C(=O)OCCN(CC)CC)cc1N [Proparacaine hydrochloride] | -0.432 | 0.26 | -0.369 | -0.271 | -0.454 | -0.0385
14 | Clc1ccc(CSC(Cn2ccnc2)c2ccc(Cl)cc2Cl)cc1 (configuration not stated) [Sulconazole nitrate] | 0.249 | 1.59 | 1.22 | 1.32 | 0.361 | 0.461
15 | NC(=O)c1cccnc1 [Nicotinamide] | -0.398 | -0.64 | -0.512 | -0.013 | -0.419 | -0.499
16 | CCCN[C@H]1CCc2nc(N)sc2C1 [Pramipexole] | -0.166 | 0.761 | 0.197 | 0.182 | -0.247 | -0.149
17 | CN(C)CCCN1c2ccccc2Sc2ccc(C(F)(F)F)cc21 [Triflupromazine hydrochloride] | 3.06 | 1.61 | 0.711 | 0.675 | 2.23 | 2.87
18 | CC[C@H](C)[C@H](N)C1=N[C@H](C(=O)N[C@@H](CC(C)C)C(=O)N[C@H](CCC(=O)O)C(=O)N[C@H](C(=O)N[C@H]2CCCCNC(=O)[C@H](CC(N)=O)NC(=O)[C@@H](CC(=O)O)NC(=O)[C@H](Cc3cnc[nH]3)NC(=O)[C@@H](Cc3ccccc3)NC(=O)[C@H]([C@@H](C)CC)NC(=O)[C@@H](CCCN)NC2=O)[C@@H](C)CC)CS1 [Bacitracin] | -0.168 | 0.277 | -0.0253 | 0.293 | -0.368 | -0.388
19 | CCN(CC)C(=O)N1CCN(C)CC1 [Diethylcarbamazine citrate] | -0.522 | -0.824 | -0.731 | -0.758 | -0.529 | -0.553
20 | O=C(CCCN1CC=C(n2c(=O)[nH]c3ccccc32)CC1)c1ccc(F)cc1 [Droperidol] | 0.278 | 1.75 | 0.378 | 0.978 | 0.193 | 0.762
21 | O=C(COc1ccc(Cl)cc1)N1CCN(Cc2ccc3c(c2)OCO3)CC1 [Fipexide hydrochloride] | -0.365 | 0.298 | -0.792 | -0.7 | -0.47 | -0.495
22 | CCOC(=O)c1ccc(N)cc1 [Benzocaine] | -0.607 | -1.32 | -0.4 | -0.36 | -0.613 | -0.643
23 | CCC(=O)O[C@@H](O[P@](=O)(CCCCc1ccccc1)CC(=O)N1C[C@H](C2CCCCC2)C[C@H]1C(=O)O)C(C)C [Fosinopril] | -0.177 | -0.153 | -0.025 | 0.0232 | -0.364 | -0.383
24 | C[C@]12C=CC(=O)C=C1CC[C@H]1[C@@H]3C[C@@H](O)[C@](O)(C(=O)CO)[C@@]3(C)C[C@H](O)[C@@]12F [Triamcinolone] | -0.203 | -0.607 | -0.346 | -0.264 | -0.211 | -0.572

Row | SMILES | LBPA endosome anti-LBPA integrated intensity (z-score) (A431 [1]) | LBPA endosome anti-LBPA integrated intensity (z-score) (HeLa MZ [2]) | whole-cell filipin (z-score) (A431 [3]) | whole-cell filipin (z-score) (HeLa MZ [4]) | filipin (z-score) (A431 [5]) | filipin (z-score) (HeLa MZ [6])
25 | CN(C)CCC=C1c2ccccc2CCc2ccccc21 [Amitryptiline hydrochloride] | 2.23 | 1.04 | 1.41 | 0.0305 | 2.47 | 1.81
26 | Nc1c2c(nc3ccccc13)CCCC2 [Tacrine hydrochloride] | 0.535 | 0.705 | -0.59 | 0.0516 | 0.0216 | 0.583
27 | C=CCOC(Cn1ccnc1)c1ccc(Cl)cc1Cl (configuration not stated) [Enilconazole] | -0.206 | -0.741 | 0.571 | 0.192 | -0.128 | -0.352
28 | Cn1ccnc1S [Methimazole] | -0.549 | -0.811 | -0.397 | -0.237 | -0.496 | -0.58
29 | CC[C@@H]1C(=O)OC[C@@H]1Cc1cncn1C [Pilocarpine nitrate] | -0.402 | -0.0375 | -0.715 | -0.63 | -0.502 | -0.573
30 | CCCCCCC[N+](CC)(CC)CCCCc1ccc(Cl)cc1 [Clofilium tosylate] | -0.496 | -0.791 | -0.98 | -1.56 | -0.614 | -0.77
31 | Cn1c(=O)c2[nH]cnc2n(C)c1=O [Aminophylline] | -0.25 | 0.505 | -0.204 | 0.324 | -0.281 | -0.178
32 | CO[C@H]1C[C@H](O[C@H]2[C@H](C)[C@@H](O[C@@H]3O[C@H](C)C[C@H](N(C)C)[C@H]3OC(C)=O)[C@@H](C)C[C@@]3(CO3)C(=O)[C@H](C)[C@@H](OC(C)=O)[C@@H](C)[C@@H](C)OC(=O)[C@@H]2C)O[C@@H](C)[C@@H]1OC(C)=O [Troleandomycin] | -0.105 | 0.938 | -0.701 | -0.492 | -0.249 | -0.17
33 | Nc1cc(C(Cl)=C(Cl)Cl)c(S(N)(=O)=O)cc1S(N)(=O)=O [Clorsulon] | -0.372 | 0.212 | -0.73 | -0.454 | -0.454 | -0.586
34 | C=CCN1CCCC1CNC(=O)c1cc2nn[nH]c2cc1OC (configuration not stated) [Alizapride HCl] | -0.413 | 0.636 | -0.622 | -0.69 | -0.538 | -0.182
35 | C#C[C@]1(OC(C)=O)CC[C@H]2[C@@H]3CCC4=CC(=NO)CC[C@@H]4[C@H]3CC[C@@]21CC (mixture of isomers) [Norgestimate] | -0.26 | 1.65 | 0.197 | 0.173 | -0.31 | 0.087
36 | O=C1Cc2cc(CCN3CCN(c4nsc5ccccc45)CC3)c(Cl)cc2N1 [Ziprasidone  Hydrochloride] | 1.04 | 1.09 | 0.285 | 0.974 | 0.571 | 1.31
37 | Cc1cnc(C(=O)O)c[n+]1[O-] [Acipimox] | -0.468 | -0.426 | -0.532 | -0.464 | -0.503 | -0.519
38 | OC[C@H]1O[C@@H](Oc2ccc(O)cc2)[C@H](O)[C@@H](O)[C@@H]1O [Arbutin] | -0.459 | 0.327 | -0.0729 | -0.0721 | -0.436 | -0.605
39 | COc1cccc(N(C)C(=S)Oc2ccc3c(c2)CCCC3)n1 [Liranaftate] | 0.29 | -0.439 | -0.212 | 0.593 | -0.0958 | -0.421
40 | CN(c1nccc(=O)[nH]1)C1CCN(c2nc3ccccc3n2Cc2ccc(F)cc2)CC1 [Mizolastine] | -0.6 | 0.425 | -0.708 | 0.222 | -0.551 | 0.0832
41 | CN(C)CCOC(c1ccccc1)c1ccccc1.Cn1c(=O)c2[nH]c(Cl)nc2n(C)c1=O [Dimenhydrinate] | -0.457 | 0.504 | -0.514 | -0.355 | -0.463 | -0.165
42 | CCN(CC)CC#CCOC(=O)C(O)(c1ccccc1)C1CCCCC1 (configuration not stated) [Oxybutynin chloride] | 0.579 | 1.7 | 0.833 | 0.613 | 0.892 | 1.15
43 | COCC(=O)Nc1c(I)c(C(=O)NCC(O)CO)c(I)c(C(=O)N(C)CC(O)CO)c1I (configuration not stated) [Iopromide] | -0.665 | -1.68 | -0.559 | -0.164 | -0.527 | -0.574
44 | CC(C)/N=c1\cc2n(-c3ccc(Cl)cc3)c3ccccc3nc-2cc1Nc1ccc(Cl)cc1 [Clofazimine] | 1.95 | 1.42 | -0.119 | -1.15 | 0.416 | -0.0158
45 | C[C@H](CCC(=O)O)[C@H]1CC[C@H]2[C@@H]3[C@H](O)C[C@@H]4C[C@H](O)CC[C@]4(C)[C@H]3CC[C@]12C [Chenodiol] | -0.496 | -1.46 | -0.897 | -0.999 | -0.575 | -0.773
46 | CC(=O)O[C@H]1C[C@@]2(C)[C@@H](C[C@@H](O)[C@H]3[C@@]4(C)CC[C@@H](O)[C@@H](C)[C@@H]4CC[C@@]32C)/C1=C(\CCC=C(C)C)C(=O)O [Fusidic acid sodium salt] | -0.322 | 0.503 | -0.581 | 0.0569 | -0.49 | -0.416
47 | CCC(C)(C)C(=O)O[C@H]1C[C@@H](C)C=C2C=C[C@H](C)[C@H](CC[C@@H]3C[C@@H](O)CC(=O)O3)[C@H]21 [Simvastatin] | -0.965 | -1.54 | -0.982 | -0.319 | -0.637 | 0.381
